Among all 69,000 compounds or so, about 8,600 (12%) showed an effect of 50% or more. The list comes from a sample in which strong results are over-represented; it also holds similar structures and randomly drawn compounds.
What follows are compounds tested on Plasmodium berghei (assay: Screen against P. berghei liver stage (PbLuc), transformed with Luciferase, at 10uM). Settings: tested at 10 uM.
Type: functional, HepG2

How did the INHIBITION turn out when `CCc1nc2ccccc2n1C(CC)C(=O)N(C)Cc1noc(C)n1` (stereo not drawn) was run?
The INHIBITION was 31.1%.

`Cc1cc(C(F)(F)F)nc(CCNC(C)Cn2cncn2)n1` (stereo not drawn) was tested. Which INHIBITION did it give?
The INHIBITION was 8.86%.

`COCCCNC(=O)N1CCN(C(=O)c2nsc3ccc(C)cc23)CC1` was tested. Which INHIBITION did it give?
Its INHIBITION is 15.1%.

Which INHIBITION does the source give for `COCCC(=O)N1CCC2(CCN(Cc3ccc(OC)c(F)c3)C2)C1` (stereo not drawn) here?
The INHIBITION was -10.3%.

`c1cc(COC[C@]23COC[C@H]2CN(Cc2ccncc2)C3)ccn1` was tested. Which INHIBITION did it give?
The INHIBITION was 43.9%.

For `CC(CN1CCC2(CC1)N=C(c1cccnc1)NC2=O)c1ccccc1` (stereo not drawn), which INHIBITION is on record?
The INHIBITION was 70.1%.

For `O=C(N1CCCC1)N1C[C@@H]2CN(Cc3ccoc3)CCO[C@@H]2C1`, which INHIBITION is on record?
The INHIBITION was 80%.

For `COc1ccccc1CC(=O)N(C)Cc1cc(C)on1`, which INHIBITION is on record?
The INHIBITION was 10%.

`Cc1ncsc1CN1C[C@@H]2COC[C@]2(CNC(=O)c2ccccc2)C1` was tested. Which INHIBITION did it give?
The INHIBITION was -49.6%.

How did the INHIBITION turn out when `O=C(CSc1ccc2c(c1)OCCO2)NS(=O)(=O)c1cc(F)ccc1F` was run?
Its INHIBITION is 27.6%.

For `CN(C)CCOCC1CN(CC2CCOCC2)Cc2nnn(C)c21` (stereo not drawn), which INHIBITION is on record?
The INHIBITION was 13%.

How did the INHIBITION turn out when `CCN(Cc1noc(C2CC2)n1)C(=O)c1onc2ccccc12` was run?
Its INHIBITION is 48.1%.

Which INHIBITION does the source give for `CC(C)CCN1CCc2cc(C(=O)N(C)C)c(NCC3CC3)nc2CC1` here?
The INHIBITION was -35%.

`O=C(NCc1nnc2n1CCCC2)N1CCc2sccc2C1` was tested. Which INHIBITION did it give?
Its INHIBITION is 5.7%.

How did the INHIBITION turn out when `CCN(Cc1ccoc1)C(=O)NC1CCN(CC=C(C)C)CC1` was run?
The INHIBITION was 57.2%.

`c1cnc(N2CCCC3(CCN(Cc4ccncc4)C3)C2)nc1` (stereo not drawn) was tested. Which INHIBITION did it give?
Its INHIBITION is 42.6%.

Which INHIBITION does the source give for `Cc1noc(C)c1CN1CC[C@H]2OCC[C@@]2(C(=O)N2CCCO2)C1` here?
Its INHIBITION is 37.5%.

Which INHIBITION does the source give for `Cc1ccc(NC(=O)NCC(c2cnn(C)c2)N(C)C)c(C)c1` (stereo not drawn) here?
Its INHIBITION is 57.7%.

`CCOC(=O)c1ccccc1NC(=O)CN(C)Cc1ccccc1Cl` was tested. Which INHIBITION did it give?
Its INHIBITION is 68.9%.

With `Cc1nc(-c2cnn(C)c2)nc2c1CN(C(=O)c1cccnc1)CC2` as the compound, how does the INHIBITION read?
The INHIBITION was -4.99%.

How did the INHIBITION turn out when `CC(C)N1CCO[C@H]2CN(Cc3cc[nH]n3)C[C@H]21` was run?
Its INHIBITION is 29.4%.

For `CC(C)NC(=O)Nc1ccc(CS(C)(=O)=O)cc1`, which INHIBITION is on record?
The INHIBITION was 28.3%.

For `COc1ccc2nc(CNC(=O)c3cc(C(C)C)on3)[nH]c2c1`, which INHIBITION is on record?
The INHIBITION was 27.5%.

With `CN(C)C(=O)COC[C@@]12CCC[C@@H]1CN(C1CCCC1)C2` as the compound, how does the INHIBITION read?
The INHIBITION was -25.7%.

Which INHIBITION does the source give for `CCc1nc(C)c(C(=O)NCCNc2ncccn2)s1` here?
Its INHIBITION is 29.1%.

`Fc1ccc(-c2n[nH]cc2-c2ccnc(NCCN3CCCC3)n2)cc1` was tested. Which INHIBITION did it give?
Its INHIBITION is 35.3%.

With `O=C(CCN1CCOCC1)Nc1cccc(CNCc2cccs2)c1` as the compound, how does the INHIBITION read?
The INHIBITION was 49.2%.

With `O=C(COc1cccc2c1CCC2=O)NCCSc1ccccc1` as the compound, how does the INHIBITION read?
Its INHIBITION is -66.3%.

For `O=C(CNc1ccc(OC2CCOC2)cc1)NCc1ccco1` (stereo not drawn), which INHIBITION is on record?
The INHIBITION was -12.1%.

`CCn1cc(CN2CCCN(C(=O)c3ccc(C#N)cc3)CC2)cn1` was tested. Which INHIBITION did it give?
Its INHIBITION is 25.6%.

With `CS(=O)(=O)N1C[C@@H]2COC[C@]2(COCC(=O)N2CCCC2)C1` as the compound, how does the INHIBITION read?
Its INHIBITION is 28.5%.

`CC(C)n1nc(CN2CCCC2)c2c1CN(CC1CC1)CC2` was tested. Which INHIBITION did it give?
The INHIBITION was 58.3%.

Which INHIBITION does the source give for `CCOc1ccccc1Oc1ccc(CN)cn1` here?
Its INHIBITION is 60.3%.

How did the INHIBITION turn out when `CC(C)N(Cc1ccccn1)C(=O)CCC(=O)c1ccc(F)cc1F` was run?
The INHIBITION was 36.9%.

Which INHIBITION does the source give for `COc1cccc(-c2cc(C(=O)NCCn3nc(C)nc3C)[nH]n2)c1` here?
Its INHIBITION is -13.6%.

How did the INHIBITION turn out when `O=C(CC1C=CCC1)Nc1ncn(CC(=O)N2CCCCCC2)n1` (stereo not drawn) was run?
Its INHIBITION is 50.6%.

How did the INHIBITION turn out when `CC(C)(C)Oc1ccncc1NCc1cscn1` was run?
Its INHIBITION is 70.3%.

`CC(CN1CCOCC1)NCc1nncn1C1CCCCC1` (stereo not drawn) was tested. Which INHIBITION did it give?
The INHIBITION was 28.3%.

With `NC(=O)c1cccc(CCNC(=O)N2Cc3ccccc3C2)c1` as the compound, how does the INHIBITION read?
The INHIBITION was 26.5%.

Which INHIBITION does the source give for `O=C([C@H]1COC[C@H]2CN(CC3CCC3)C[C@H]21)N1CCOCC1` here?
The INHIBITION was 24.6%.

For `CCNC(=O)[C@@H]1CCCN1[C@@H](C(=O)NC)C1CC1`, which INHIBITION is on record?
Its INHIBITION is 51.9%.

How did the INHIBITION turn out when `COc1ccc(Cl)cc1CNCCCn1ccnc1` was run?
Its INHIBITION is -22.1%.

How did the INHIBITION turn out when `CC(C)c1cc(NCC(O)c2ccncc2)n2nccc2n1` (stereo not drawn) was run?
The INHIBITION was 0.897%.

`Cn1cnnc1C1CCCN(C(=O)c2cc(-c3ccccc3)on2)C1` (stereo not drawn) was tested. Which INHIBITION did it give?
The INHIBITION was 60%.

How did the INHIBITION turn out when `COc1cccc(CN(Cc2ncc[nH]2)Cc2ccco2)c1` was run?
The INHIBITION was 28.3%.

Which INHIBITION does the source give for `CC(CN1CCOCC1)NCC1CCN(c2cnn(C)c(=O)c2)CC1` (stereo not drawn) here?
The INHIBITION was 33.5%.

Which INHIBITION does the source give for `Cn1nccc1CN1CCOC(c2cccc(-c3cncnc3)n2)C1` (stereo not drawn) here?
The INHIBITION was 16.55%.

`CCCc1cc(CN(C)C2CC(C)(C)NC(C)(C)C2)n[nH]1` was tested. Which INHIBITION did it give?
The INHIBITION was 11.6%.

`Cn1ccc2c(C(=O)NCCCN3CCOCC3)cccc21` was tested. Which INHIBITION did it give?
Its INHIBITION is 22.2%.

For `Cc1nccc(N2CCC(=O)N(CC3CC3)C(C(C)C)C2)n1` (stereo not drawn), which INHIBITION is on record?
The INHIBITION was 27.2%.

For `CCOC1CC2(CCN(Cc3cccn3C)CC2)C1`, which INHIBITION is on record?
The INHIBITION was 29%.

With `O=c1c(NCCNCCO)c(N2CCN(Cc3ccccc3)CC2)c1=O` as the compound, how does the INHIBITION read?
The INHIBITION was 28.3%.

Which INHIBITION does the source give for `Cc1ccc(N2CC[C@H]3OCC[C@@]3(C(=O)N3CCCO3)C2)nn1` here?
Its INHIBITION is 25.3%.

For `CCOCc1cc(CN2CCn3c(CO)nnc3C2)ccc1OC`, which INHIBITION is on record?
Its INHIBITION is -38.2%.

For `CC(C)c1n[nH]c(C2CN(CCCS(C)(=O)=O)CCO2)n1` (stereo not drawn), which INHIBITION is on record?
Its INHIBITION is 0.914%.

How did the INHIBITION turn out when `CO[C@@H]1CCN(Cc2ccoc2)[C@@H]2CN(Cc3ccco3)C[C@@H]21` was run?
The INHIBITION was 45.2%.

Which INHIBITION does the source give for `CCC(C)NS(=O)(=O)c1ccc(C=Cc2onc(C)c2NC(C)=O)cc1` (stereo not drawn) here?
The INHIBITION was -9.55%.

`CCc1n[nH]c(C2CN(C(=O)c3cnn(CC)c3)CCO2)n1` (stereo not drawn) was tested. Which INHIBITION did it give?
Its INHIBITION is -8.11%.

How did the INHIBITION turn out when `NC(=O)C(NC(=O)c1cc(Br)c[nH]1)c1ccccc1` (stereo not drawn) was run?
Its INHIBITION is 34.4%.

How did the INHIBITION turn out when `CC(C)C(=O)NCC(=O)N1CCC2(CC1)c1ccccc1[C@@H](N)[C@@H]2O` was run?
Its INHIBITION is -26.1%.

Which INHIBITION does the source give for `Cc1cc(CN2CCC3(CC2)C(=O)NCCN3CC2CC2)oc1C` here?
The INHIBITION was 42.7%.

For `CN(CCc1ccccn1)CCc1nccs1`, which INHIBITION is on record?
Its INHIBITION is 40.9%.

How did the INHIBITION turn out when `CCn1cc(NC(=O)N2CCN(CCSc3ccccc3)CC2)cn1` was run?
Its INHIBITION is -32.35%.
